For assay [1], the target named is CDK3/Cyclin E (Homo sapiens) (UniProt P24864+Q00526). To be noted: at 1 µM.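 Also: each figure is a mean percent inhibition of the CDK3/cyclin E complex.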
In assay [2] the target is Cyclin-dependent kinase 4 (Homo sapiens) (UniProt P11802). To be noted: at 0.1 µM.
Assay [3] has the same target. To be noted: at 1 µM.
In assay [4] the target is Cyclin-dependent kinase 5 (Homo sapiens) (UniProt Q00535). To be noted: at 0.1 µM.
For assay [5] the target is unchanged. The note with it: at 1 µM.
In assay [6] the target is Cyclin-dependent kinase 6 (Homo sapiens) (UniProt Q00534). To be noted: at 0.1 µM.
Chain of Cyclin-dependent kinase 6 (Homo sapiens) (Q00534 whole entry): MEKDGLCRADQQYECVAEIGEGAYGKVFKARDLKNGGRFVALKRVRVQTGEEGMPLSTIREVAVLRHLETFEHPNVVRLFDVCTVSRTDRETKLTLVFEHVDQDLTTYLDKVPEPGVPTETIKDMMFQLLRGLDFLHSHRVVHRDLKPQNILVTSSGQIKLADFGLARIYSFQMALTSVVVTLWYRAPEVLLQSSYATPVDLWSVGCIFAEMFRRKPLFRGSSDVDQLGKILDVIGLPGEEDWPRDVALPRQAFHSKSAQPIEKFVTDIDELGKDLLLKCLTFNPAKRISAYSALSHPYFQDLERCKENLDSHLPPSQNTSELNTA
The target is the same in assay [7]. The note with it: at 1 µM.
Assay [8] addresses Dual specificity protein kinase CLK2 (Homo sapiens) (UniProt P49760). The note with it: at 0.1 µM.
For assay [9] the target is unchanged. The note with it: at 1 µM.
Assay [10] has as its target Dual specificity protein kinase CLK3 (Homo sapiens) (UniProt P49761). To be noted: at 0.1 µM.
Assay [11] has the same target. The note with it: at 1 µM.
Assay [12] deals with Dual specificity tyrosine-phosphorylation-regulated kinase 1A (Homo sapiens) (UniProt Q13627). The note with it: at 0.1 µM.
The target is the same in assay [13]. To be noted: at 1 µM.
Assay [14] concerns the target Dual specificity tyrosine-phosphorylation-regulated kinase 1B (Homo sapiens) (UniProt Q9Y463). The note with it: at 0.1 µM.
Assay [15] has the same target. The note with it: at 1 µM.
Assay [16] concerns the target T1, Dual specificity tyrosine-phosphorylation-regulated kinase 2 (Homo sapiens) (UniProt Q92630).
T1 sequence (whole entry): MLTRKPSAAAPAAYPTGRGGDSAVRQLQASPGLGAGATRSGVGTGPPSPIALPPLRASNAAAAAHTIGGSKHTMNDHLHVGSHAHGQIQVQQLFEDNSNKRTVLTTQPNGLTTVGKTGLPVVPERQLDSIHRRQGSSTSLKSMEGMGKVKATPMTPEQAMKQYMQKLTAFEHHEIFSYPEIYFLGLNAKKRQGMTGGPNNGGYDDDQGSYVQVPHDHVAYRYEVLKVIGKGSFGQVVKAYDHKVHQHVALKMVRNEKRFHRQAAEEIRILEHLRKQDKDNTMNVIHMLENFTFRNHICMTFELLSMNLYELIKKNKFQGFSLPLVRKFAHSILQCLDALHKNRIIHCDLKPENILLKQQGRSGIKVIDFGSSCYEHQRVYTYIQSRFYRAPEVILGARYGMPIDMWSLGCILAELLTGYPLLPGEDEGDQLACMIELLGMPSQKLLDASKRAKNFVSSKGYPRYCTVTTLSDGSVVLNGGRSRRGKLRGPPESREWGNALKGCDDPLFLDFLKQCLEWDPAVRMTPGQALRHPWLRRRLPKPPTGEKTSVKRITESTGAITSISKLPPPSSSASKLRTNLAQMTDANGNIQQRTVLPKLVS
The note with it: at 0.1 µM.

Assay [17] has as its target T1, Dual specificity tyrosine-phosphorylation-regulated kinase 2 (Homo sapiens). The note with it: at 1 µM.
Assay [18] has as its target Glycogen synthase kinase-3 alpha (Homo sapiens) (UniProt P49840). To be noted: at 0.1 µM.
For assay [19] the target is unchanged. The note with it: at 1 µM.
Assay [20] addresses Glycogen synthase kinase-3 beta (Homo sapiens) (UniProt P49841). To be noted: at 0.1 µM.

Each structure is given as a SMILES string.

Chain of Dual specificity tyrosine-phosphorylation-regulated kinase 1B (Homo sapiens) (Q9Y463 whole entry, looked up): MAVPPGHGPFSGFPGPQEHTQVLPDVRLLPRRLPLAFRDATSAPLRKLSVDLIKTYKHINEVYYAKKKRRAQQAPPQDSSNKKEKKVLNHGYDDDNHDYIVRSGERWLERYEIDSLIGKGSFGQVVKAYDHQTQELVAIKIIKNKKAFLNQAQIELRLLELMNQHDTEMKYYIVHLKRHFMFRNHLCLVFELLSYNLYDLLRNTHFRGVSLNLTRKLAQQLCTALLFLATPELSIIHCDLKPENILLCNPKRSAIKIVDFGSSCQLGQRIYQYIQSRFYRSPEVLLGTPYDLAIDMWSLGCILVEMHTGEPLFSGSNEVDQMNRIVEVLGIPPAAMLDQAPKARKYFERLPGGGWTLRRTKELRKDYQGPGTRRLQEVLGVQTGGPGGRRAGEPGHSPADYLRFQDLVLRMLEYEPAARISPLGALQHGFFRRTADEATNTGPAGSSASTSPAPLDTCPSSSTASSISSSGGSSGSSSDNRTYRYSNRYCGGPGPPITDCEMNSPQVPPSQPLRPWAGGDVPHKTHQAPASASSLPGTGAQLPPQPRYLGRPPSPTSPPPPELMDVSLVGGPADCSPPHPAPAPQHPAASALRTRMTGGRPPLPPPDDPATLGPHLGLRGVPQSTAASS
Chain of CDK3/Cyclin E (Homo sapiens) (P24864 whole entry, looked up): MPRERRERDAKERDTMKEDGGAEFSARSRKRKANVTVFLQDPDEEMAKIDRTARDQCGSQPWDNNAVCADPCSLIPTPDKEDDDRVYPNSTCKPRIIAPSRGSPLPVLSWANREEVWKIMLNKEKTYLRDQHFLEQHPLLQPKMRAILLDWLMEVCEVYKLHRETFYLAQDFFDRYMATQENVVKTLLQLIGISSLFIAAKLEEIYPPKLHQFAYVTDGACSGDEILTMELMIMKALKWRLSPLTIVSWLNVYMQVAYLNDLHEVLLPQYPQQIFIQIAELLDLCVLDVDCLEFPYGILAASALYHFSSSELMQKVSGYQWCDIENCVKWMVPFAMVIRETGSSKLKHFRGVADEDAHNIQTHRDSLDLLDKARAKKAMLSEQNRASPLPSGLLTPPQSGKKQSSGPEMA
Chain of CDK3/Cyclin E (Homo sapiens) (Q00526 whole entry, looked up): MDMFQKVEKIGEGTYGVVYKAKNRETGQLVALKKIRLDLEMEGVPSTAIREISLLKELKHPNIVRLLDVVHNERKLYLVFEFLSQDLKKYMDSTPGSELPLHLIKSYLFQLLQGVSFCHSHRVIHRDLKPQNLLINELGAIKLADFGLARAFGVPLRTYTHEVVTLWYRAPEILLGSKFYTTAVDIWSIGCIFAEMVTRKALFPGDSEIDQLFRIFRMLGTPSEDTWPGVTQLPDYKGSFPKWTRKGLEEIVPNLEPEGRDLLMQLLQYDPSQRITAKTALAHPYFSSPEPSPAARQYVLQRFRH
Chain of Glycogen synthase kinase-3 beta (Homo sapiens) (P49841 whole entry, looked up): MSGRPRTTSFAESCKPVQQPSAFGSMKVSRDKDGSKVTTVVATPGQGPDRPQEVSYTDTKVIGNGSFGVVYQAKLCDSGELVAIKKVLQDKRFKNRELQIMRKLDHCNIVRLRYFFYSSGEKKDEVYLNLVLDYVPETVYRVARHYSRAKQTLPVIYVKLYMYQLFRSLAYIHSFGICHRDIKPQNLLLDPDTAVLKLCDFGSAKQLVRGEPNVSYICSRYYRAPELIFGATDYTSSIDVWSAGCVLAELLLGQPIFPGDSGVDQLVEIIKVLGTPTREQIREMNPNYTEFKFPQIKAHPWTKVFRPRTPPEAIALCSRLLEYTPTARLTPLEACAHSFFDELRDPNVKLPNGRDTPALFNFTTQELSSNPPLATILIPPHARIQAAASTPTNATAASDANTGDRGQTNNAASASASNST
Chain of Cyclin-dependent kinase 4 (Homo sapiens) (P11802 whole entry): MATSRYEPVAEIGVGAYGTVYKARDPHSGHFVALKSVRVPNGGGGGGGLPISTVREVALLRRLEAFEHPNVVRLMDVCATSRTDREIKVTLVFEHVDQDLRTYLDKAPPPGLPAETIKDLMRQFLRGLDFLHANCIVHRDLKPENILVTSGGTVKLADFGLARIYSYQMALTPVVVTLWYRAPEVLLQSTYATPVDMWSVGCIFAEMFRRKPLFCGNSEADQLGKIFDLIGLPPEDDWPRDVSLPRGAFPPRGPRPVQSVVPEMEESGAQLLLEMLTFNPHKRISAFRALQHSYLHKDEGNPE
Chain of Dual specificity protein kinase CLK2 (Homo sapiens) (P49760 whole entry, looked up): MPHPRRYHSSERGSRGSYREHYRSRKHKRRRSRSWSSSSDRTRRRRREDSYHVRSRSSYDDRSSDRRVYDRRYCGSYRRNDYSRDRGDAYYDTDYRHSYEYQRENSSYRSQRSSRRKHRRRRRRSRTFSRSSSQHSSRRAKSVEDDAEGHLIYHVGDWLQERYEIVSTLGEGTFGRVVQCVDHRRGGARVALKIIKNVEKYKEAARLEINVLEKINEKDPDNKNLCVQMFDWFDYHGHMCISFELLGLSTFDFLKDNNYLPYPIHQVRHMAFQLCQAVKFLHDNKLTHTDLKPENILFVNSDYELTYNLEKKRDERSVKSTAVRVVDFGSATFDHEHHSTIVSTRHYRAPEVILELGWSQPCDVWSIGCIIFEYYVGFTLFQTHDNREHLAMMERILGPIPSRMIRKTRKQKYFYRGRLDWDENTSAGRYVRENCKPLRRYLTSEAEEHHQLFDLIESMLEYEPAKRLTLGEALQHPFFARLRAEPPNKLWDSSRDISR
Chain of Glycogen synthase kinase-3 alpha (Homo sapiens) (P49840 2-483 limits assumed): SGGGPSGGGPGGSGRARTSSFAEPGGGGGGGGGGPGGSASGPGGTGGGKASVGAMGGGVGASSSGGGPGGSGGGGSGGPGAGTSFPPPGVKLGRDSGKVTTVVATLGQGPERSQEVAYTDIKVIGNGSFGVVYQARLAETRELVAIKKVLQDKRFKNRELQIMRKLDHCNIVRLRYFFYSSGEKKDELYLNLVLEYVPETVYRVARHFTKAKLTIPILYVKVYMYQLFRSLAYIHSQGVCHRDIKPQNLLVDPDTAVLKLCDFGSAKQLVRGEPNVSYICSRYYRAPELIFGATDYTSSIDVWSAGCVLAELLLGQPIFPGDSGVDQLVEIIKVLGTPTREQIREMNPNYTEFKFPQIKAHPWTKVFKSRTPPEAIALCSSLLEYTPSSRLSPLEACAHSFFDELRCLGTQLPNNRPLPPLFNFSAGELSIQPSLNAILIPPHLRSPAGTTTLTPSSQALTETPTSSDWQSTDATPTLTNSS
Chain of Dual specificity protein kinase CLK3 (Homo sapiens) (P49761 whole entry, looked up): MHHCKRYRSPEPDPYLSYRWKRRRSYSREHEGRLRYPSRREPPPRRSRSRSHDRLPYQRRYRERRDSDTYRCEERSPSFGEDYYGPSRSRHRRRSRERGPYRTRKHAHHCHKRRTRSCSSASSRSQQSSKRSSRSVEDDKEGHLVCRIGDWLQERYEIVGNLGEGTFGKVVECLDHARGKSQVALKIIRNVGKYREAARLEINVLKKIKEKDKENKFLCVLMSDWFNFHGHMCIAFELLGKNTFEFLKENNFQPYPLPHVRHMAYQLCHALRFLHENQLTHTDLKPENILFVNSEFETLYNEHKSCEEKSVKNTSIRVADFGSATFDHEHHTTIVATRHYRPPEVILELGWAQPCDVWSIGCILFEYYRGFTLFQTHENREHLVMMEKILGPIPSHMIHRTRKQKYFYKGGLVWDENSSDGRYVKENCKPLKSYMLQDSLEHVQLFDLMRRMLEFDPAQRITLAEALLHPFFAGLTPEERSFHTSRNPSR
Chain of Cyclin-dependent kinase 5 (Homo sapiens) (Q00535 whole entry, looked up): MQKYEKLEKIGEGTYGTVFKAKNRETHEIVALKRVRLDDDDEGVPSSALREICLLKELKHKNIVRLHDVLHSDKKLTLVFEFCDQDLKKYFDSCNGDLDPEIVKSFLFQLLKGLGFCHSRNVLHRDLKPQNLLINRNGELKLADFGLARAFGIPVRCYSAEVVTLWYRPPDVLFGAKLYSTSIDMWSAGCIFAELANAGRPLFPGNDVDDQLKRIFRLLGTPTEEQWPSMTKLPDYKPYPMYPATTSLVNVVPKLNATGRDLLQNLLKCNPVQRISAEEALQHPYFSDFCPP

Broadly, the inhibition is the change of the read-out against control, counted positive when it falls. For the compound `NCc1ccc(-n2c(-c3nonc3N)nc3cnccc32)cc1`, the inhibition in assay [1] was 6.36%; in assay [2], 5.03%; in assay [3], 10.2%; in assay [4], 4.76%; in [5], 11.9%; in [6] it was -0.37%. For the same compound, the inhibition amounted to 5.55% in assay [7]; 6.2% in assay [8]; 28.7% in [9]; 2.13% in assay [10]; 3.13% in assay [11]; 8.53% in assay [12]. For the same compound, the inhibition in [13] was found to be 37.5%; in assay [14], 5.66%; in assay [15], 36.4%; in assay [16] it was 3.41%; in assay [17], 4.54%; in [18] it was 25.6%. The inhibition was determined as 67% in assay [19] and 18.1% in [20].
For `CN1CCN(CCCNc2nc3ccc(Oc4ccc(NC(=O)Nc5cc(C(F)(F)F)ccc5F)cc4)cc3[nH]2)CC1`, the inhibition was 2.2% in [1]; -3.04% in [2]; -2.88% in [3]; -2.74% in assay [4]; -3.46% in [5]; -4.09% in assay [6]. Also, the inhibition in [7] was -1.64%; in assay [8] it was 2.17%; in assay [9], 1.41%; in [10], -3.87%; in assay [11], -3.62%; in assay [12], -4.06%. For the same compound, the inhibition in assay [13] was -2.54%; in [14] it was -2.52%; in [15] it was -2.58%; in [16] it was 0.8%; in assay [17] it was -0.19%; in assay [18], -2.85%. The figures for the inhibition in assay [19] and in [20] were 0.59% and -2.95%, respectively.
`COc1cc(N2CCN(C(C)C)CC2)ccc1Nc1nc(Nc2ccc(F)cc2C(=O)NC[C@@H](O)CO)c2cc[nH]c2n1`: the inhibition in assay [1] is -3.1%; in [2], -2.67%; in [3], -0.98%; in assay [4], -3.1%; in assay [5], -4.32%; in [6], -8.05%. The inhibition is -5.78% in assay [7]; 29.4% in [8]; 82.9% in [9]; -0.73% in assay [10]; 4.1% in [11]; 0.93% in assay [12]. Further, the inhibition in assay [13] is 12.7%; in assay [14], -2.96%; in assay [15] it was 12%; in assay [16] it was 3.04%; in [17], 5.79%; in assay [18] it was -1.27%. Also, the inhibition in [19] was 0.1%; in assay [20], -0.78%.
`CCS(=O)(=O)c1ccc(OC)c(Nc2ncc(-c3cccc(-c4ccccc4F)c3)o2)c1`: the inhibition in [1] is 1.22%; in assay [2], 0.53%; in [3], -0.45%; in [4], 0.5%; in assay [5] it was 3.33%; in assay [6] it was 0.01%. In addition, the inhibition in assay [7] is 1.94%; in assay [8], 5.83%; in assay [9], 36.9%; in assay [10], 2.7%; in assay [11], 13.9%; in assay [12], 3.84%. The inhibition in [13] was found to be 26%; in [14], 3.9%; in [15], 18.5%; in assay [16], 1.46%; in assay [17], 10.3%; in [18], 2.37%. Further, the inhibition was determined as 9.24% in assay [19] and 1.65% in [20].
As for `O=C1Nc2ccccc2/C1=C/Nc1ccc(-n2cncn2)cc1`, the inhibition worked out at 16.1% in assay [1]; 9.53% in assay [2]; 25.2% in assay [3]; 3.62% in assay [4]; 21.5% in assay [5]; 18% in assay [6]. Moreover, the inhibition turned out to be 66.2% in assay [7]; 4.14% in assay [8]; 21.6% in [9]; 0.91% in assay [10]; 1.52% in assay [11]; 6.54% in assay [12]. For the same compound, the inhibition in [13] worked out at 14.3%; in assay [14], 3.43%; in assay [15], 11.6%; in assay [16], 3.46%; in [17] it was 6.8%; in assay [18] it was 17.3%. Moreover, the inhibition in [19] was determined as 28.2%; in assay [20] it was 15.3%.
With `COc1cccc(/C=N/Nc2ncnc3c2cnn3-c2cccc(OC)c2)c1`, the inhibition was -2.86% in [1]; 2.17% in assay [2]; 4.46% in assay [3]; 0.77% in assay [4]; 3.98% in assay [5]; -0.23% in assay [6]. Moreover, the inhibition in [7] amounted to 1.15%; in assay [8], 0.01%; in [9] it was 0.99%; in assay [10], 0.55%; in assay [11], 1.67%; in [12], 3.1%. Further, the inhibition in assay [13] was 7.79%; in assay [14] it was -0.79%; in assay [15], 2.23%; in assay [16], 2.19%; in [17], 6.04%; in assay [18] it was 14.8%. The inhibition in assay [19] was found to be 58.1%; in [20], 10.3%.
As to `CS(=O)(=O)CCNCc1ccc(-c2ccc3ncnc(Nc4ccc(OCc5ccccc5)c(Br)c4)c3c2)o1`, the inhibition is -3.92% in assay [1]; -1.53% in [2]; -0.83% in assay [3]; -3.53% in assay [4]; -2.4% in assay [5]; -4.44% in assay [6]. For the same compound, the inhibition is -4.65% in [7]; 1.39% in assay [8]; -1.17% in assay [9]; -3.26% in assay [10]; -3.65% in [11]; -3.54% in assay [12]. Moreover, the inhibition in assay [13] is -2.54%; in assay [14] it was -5.79%; in assay [15] it was -4.49%; in assay [16], 2.81%; in [17], 1.15%; in assay [18] it was -0.62%. The inhibition in assay [19] was -0.89%; in [20], -1.65%.

Values taken from ChEMBL document CHEMBL1961873, “Compounds: GSK PKIS; Assays: Nanosyn kinase panel” (2012).
